This passage reports Potency, max response and outcome results from PubChem BioAssay (NCATS).

The subject of one assay is HEK293. Put plainly: Cytotoxic Profiling of Annotated Libraries Using Quantitative High-Throughput Screening (AID 1296008). Further: potency means the concentration at half of the fitted maximal effect. On max response: on the % scale 0 is the no-effect control and ±100 the full control effect. Conditions: Five cell lines viability, CellTiter-Glo ATP luminescence, 48-72 h; max response: active compounds read low. The method, boiled down:
(§1)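 Cells exposed to compounds for 48 or 72 hr at 37 degrees Celsius. Viability read as ATP-coupled luminescence with CellTiter-Glo after 10 min at room temperature.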
(In general: ATP-based viability assays read luminescence as a measure of living cells.)

A further assay concerns NIH3T3. The description is as above. Conditions: Five cell lines viability, CellTiter-Glo ATP luminescence, 48-72 h; max response: active compounds read low. The method in brief: as §1
Assay [1] relates to HaCat. The assay is described as above. Conditions: Five cell lines viability, CellTiter-Glo ATP luminescence, 48-72 h; max response: active compounds read low. The method in brief: as §1
The test system of assay [2] is HACAT. As to the kind of experiment: qHTS assay to identify novel small-molecules to repurpose for Merkel cell carcinoma treatment (AID 1296009). Conditions: MCC and control cell lines, CellTiter-Glo viability, 72 h; at 44.8 µM (top of the series) unless noted. The method, boiled down:
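Dose-response viability screen; 72 hr exposure at 37 degree celsius; CellTiter-Glo added, 10 min room temperature, luminescence read; RLUs scaled between no-cell and DMSO wells.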
On the technique in general: Quantitative high-throughput screening tests each substance at several concentrations.

The subject of a further assay is KB-3-1. Put plainly: Cytotoxic Profiling of Annotated Libraries Using Quantitative High-Throughput Screening (AID 1296008). Further: potency means the concentration at half of the fitted maximal effect. On max response: on the % scale 0 is the no-effect control and ±100 the full control effect. Conditions: Five cell lines viability, CellTiter-Glo ATP luminescence, 48-72 h; max response: active compounds read low. The method, boiled down:
as §1

The structures appear in SMILES notation. Results filed as inconclusive are left out. A number with no mark means an inactive call. Calls of active or inactive are those of the source. The call rests on the fitted dose curve; in most records, active means well fitted inhibition curve with a large enough effect; inconclusive means small, poorly fitted or top-dose-only effect; inactive means flat fitted curve, though single readings scatter.
Further: nearly all actives have a fitted effect of over 60% in size.

On to `CC(C)(C)Oc1ccc(OCC2Cc3ccccc3CN2C(=O)c2cccc3ccccc23)cc1` (stereo unspecified), for which, in the assay with HEK293, the Potency was 13 µM (active). In addition, the max response with NIH3T3 was -2.51%.
Take `O=C(O)c1ccc(N2C(=O)/C(=C/c3ccc(-c4ccc([N+](=O)[O-])cc4)o3)C=C2c2ccccc2)cc1`: the max response with HEK293 is -3.48%. Also, the result with HaCat [1] and in the assay with HACAT [2] was inactive.
Take `O=C(NC1CCN(CCCCC2(C(=O)NCC(F)(F)F)c3ccccc3-c3ccccc32)CC1)c1ccccc1-c1ccc(C(F)(F)F)cc1`: the Potency in the assay with HEK293 was 11.6 µM (active); in the assay on NIH3T3, 7.31 µM (active).
For `Cn1cc(-c2cnn3c(N)c(Br)c([C@@H]4CCCNC4)nc23)cn1` the same measures were 1.16 µM (active) and 2.06 µM (active).
Turning to `CNC(=O)COC(=O)N1CCC(CCc2ccc(Cl)cc2)CC1`, in the assay on HEK293, the Potency was 14.6 µM (active). Also, the compound was classed as inactive in the assay with HaCat [1] and in the assay on HACAT [2]. Further, the max response with NIH3T3 was -13%.
Take `C=C1CO[C@@]2(O[C@H]3CC4C5CC=C6C[C@@H](O)C[C@@H](O[C@@H]7OC[C@H](O)[C@H](O[C@@H]8OC[C@@H](O)[C@H](O)[C@H]8O)[C@H]7O[C@@H]7O[C@@H](C)[C@H](OC(C)=O)[C@@H](OC(C)=O)[C@H]7OC(C)=O)[C@]6(C)C5CC[C@]4(C)[C@@H]3[C@@H]2C)[C@@H](O)[C@H]1OC1OC(C)C(O)C(O)C1O` (stereo partly specified): the max response in the assay on HEK293 was -19.9%. Moreover, the compound was called inactive in the assay on HaCat [1] and in the assay with NIH3T3. Further, in the assay with HACAT [2], the outcome is “inactive [at 9.27 µM]”.
In the case of `Cc1sc2c(c1C)C(c1ccc(Cl)cc1)=N[C@@H](CC(=O)Nc1ccc(OCCOCCOCCOCCNc3cccc4c3C(=O)N(C3CCC(=O)NC3=O)C4=O)cc1)c1nnc(C)n1-2` (stereo partly specified), the Potency in the assay with HEK293 was 0.0447 µM (active). Further, in the assay on NIH3T3, the max response is -54%.
Regarding `CCCC(CCC)C(=O)Nc1ccn([C@@H]2O[C@H](CO)[C@@H](O)C2(F)F)c(=O)n1`, the results for the Potency with HEK293 and in the assay with NIH3T3 were 6.51 µM (active) and 4.11 µM (active), respectively.
Take `O=c1ccc2ccc(OCCCCN3CCN(c4cccc5sccc45)CC3)cc2[nH]1`: the Potency in the assay with HEK293 is 11.6 µM (active). Moreover, the max response with NIH3T3 was -13.6%.
`CC(=O)O[C@H]1C[C@H](OC(C)=O)[C@]2(C)[C@H](CC[C@@]34O[C@@H]3C3=C(C)C(=O)O[C@@H]3C[C@H]42)C1(C)C`: in the assay on HEK293, the Potency was 5.63 µM (active). The compound was classed as inactive in the assay on HaCat [1]. In addition, in the assay on NIH3T3, the max response is -18%. For the same compound, the outcome in the assay with HACAT [2] was “inactive [at 17.4 µM]”.
For the compound `C=C1C(=O)OC2/C=C(/C)C3=CC(=O)C(C)(CC(OC(=O)/C(C)=C/COC(C)=O)C12)O3` (stereo unspecified), the values for the Potency in the assay with HEK293 and in the assay on NIH3T3 were 2 µM (active) and 3.99 µM (active), respectively.
Regarding `O=C(Nc1ccc(-c2ccnc(Nc3ccc(N4CCOCC4)cc3)n2)cc1)C1CCCN1` (stereo unspecified), the Potency in the assay on HEK293 is 6.51 µM (active). The result with HaCat [1] and with HACAT [2] was inactive.
For `C[C@H](CN(C)C)Oc1nc(Nc2cc3cccc(Cl)c3cn2)cnc1C#N`, the Potency with HEK293 was 1.3 µM (active); with NIH3T3, 2.06 µM (active).
Take `NC(=O)c1ccccc1Nc1ccnc(Nc2cccc(O)c2)n1`: the Potency in the assay with HaCat [1] was 5.8 µM (active); in the assay on KB-3-1 it was 8.2 µM (active); in the assay on NIH3T3 it was 7.31 µM (active).
The matching figures for `CCCCNc1ncc2c(-c3ccc(S(=O)(=O)N4CCOCC4)cc3)nn(C3CCC(O)CC3)c2n1` (stereo unspecified): 6.51 µM (active), 11.6 µM (active) and 7.31 µM (active).
As for `O=C(Nc1nc2cc(C(F)(F)F)cc(NC3CC3)n2n1)c1cccnc1`, the Potency in the assay with HaCat [1] is 4.61 µM (active); with KB-3-1 it was 5.8 µM (active).
Take `Cc1cn2cc(C(=O)N(C)CCO)cc(NC3CCOc4cccc(C)c43)c2n1` (stereo unspecified): in the assay on HaCat [1], the max response is -18.4%. For the same compound, the compound was called inactive in the assay on KB-3-1.
For `CCOC(=O)C1(CCOc2ccccc2)CCN(Cc2ccc(O)c(Cl)c2)CC1`, the max response with HaCat [1] is 0.37%; with KB-3-1, -15.3%; in the assay on NIH3T3 it was -16.4%.
`NS(=O)(=O)Nc1ncnc(OCCOc2ncc(Br)cn2)c1-c1ccc(Br)cc1`: the max response with HaCat [1] is -23.8%; in the assay on KB-3-1 it was 6.63%; with NIH3T3 it was -5.35%.
For `C=C1C(=O)O[C@@H]2C[C@H](C)C3=CC(=O)[C@H](O)[C@@]3(C)C[C@H]12` the same measures were 1.47%, 7.17% and -23.3%.
As for `Cn1ncnc1[C@H]1c2n[nH]c(=O)c3cc(F)cc(c23)N[C@@H]1c1ccc(F)cc1`, the Potency in the assay with HaCat [1] is 3.17 µM (active). Also, in the assay on KB-3-1, the max response was -8.81%.
Take `Cc1cc2sc(NC(=O)Cc3ccccc3)nc2cc1Cl`: the max response in the assay on HaCat [1] is -26.8%; in the assay with KB-3-1, 3.53%; in the assay on NIH3T3, 0.0198%.
Take `C[C@H]1CC[C@@]2(OC1)O[C@H]1CC3[C@@H]4CC[C@@H]5C[C@@H](O[C@@H]6O[C@H](CO)[C@@H](O[C@@H]7O[C@H](CO[C@@H]8OC[C@@H](O)[C@H](O)[C@H]8O)[C@@H](O[C@@H]8O[C@H](CO)[C@H](O)[C@H](O)[C@H]8O)[C@H](O)[C@H]7O)[C@H](O)[C@H]6O)CC[C@]5(C)C4CC[C@]3(C)[C@H]1[C@@H]2C` (stereo partly specified): the max response with HaCat [1] was -10.6%. For the same compound, in the assay on KB-3-1, the compound was classed as inactive.
On to `Cn1c(=O)c(F)c(Nc2ccc(I)cc2F)c2c(=O)n(CC(O)CO)cnc21` (stereo unspecified), for which the Potency is 6.51 µM (active) with HaCat [1] and 1.3 µM (active) in the assay with NIH3T3. The max response in the assay with KB-3-1 was -14.5%.
For `COc1cc2ncnc(Nc3ccc(O)c(Br)c3)c2cc1OC` the same measures were 3.66 µM (active), 11.6 µM (active) and 0.483%.
